Screens (PubChem)
Hits are enriched below; roughly 3% of the tested compounds scored in any of these assays.
Sm TGR block = qHTS Assay for the Inhibitors of Schistosoma Mansoni Peroxiredoxins | Schistosoma mansoni thioredoxin glutathione reductase (TGR), Q962Y6 | purified TGR, DTNB reduction, TNB absorbance 405 nm | Potency, µM (doses to about 114 µM), hits mostly inhibitors | actives 3% (n = 360,000); also: nearly all actives have a fitted effect of over 60% in size
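Kinetic colorimetric format: TGR-catalysed, NADPH-driven DTNB reduction monitored via TNB absorbance. Enzyme dispensed at 20 nM; compound exposure 15 min at room temperature before reaction start.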
RE007 growth inh = qHTS Assay for Inhibitors of the HIV-1 protein Vpr; S. pombe RE007 Vpr strain, BacTiter-Glo ATP luminescence, 24 h; Potency, µM (top dose mostly 92.2 µM), hits mostly inhibitors; actives 0.21% (n = 360,000); active = well fitted falling curve with a large enough effect; inconclusive = small, poorly fitted or top-dose-only effect; inactive = no such curve, though single readings can be large or run the other way; also: nearly all actives have a fitted effect of over 50% in size
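Fission yeast strain RE007, carrying one chromosomally integrated HIV-1 vpr copy, was seeded at OD 0.01 in PMG+AL medium with 23 nL pinned compound. After 24 h at 30 °C and 99% humidity, viability was read by BacTiter-Glo luminescence.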
LmPK inhibitor = qHTS Assay for Inhibitors of Leishmania Mexicana Pyruvate Kinase (LmPK); Q27686; purified LmPK, Kinase-Glo ATP luminescence, 1 h; Potency, µM (titrated, usually from 57.5 µM), usual class: inhibitors; actives 0.37% (n = 290,000); AID 1721, 2009
Target sequence (Q27686 whole entry, looked up): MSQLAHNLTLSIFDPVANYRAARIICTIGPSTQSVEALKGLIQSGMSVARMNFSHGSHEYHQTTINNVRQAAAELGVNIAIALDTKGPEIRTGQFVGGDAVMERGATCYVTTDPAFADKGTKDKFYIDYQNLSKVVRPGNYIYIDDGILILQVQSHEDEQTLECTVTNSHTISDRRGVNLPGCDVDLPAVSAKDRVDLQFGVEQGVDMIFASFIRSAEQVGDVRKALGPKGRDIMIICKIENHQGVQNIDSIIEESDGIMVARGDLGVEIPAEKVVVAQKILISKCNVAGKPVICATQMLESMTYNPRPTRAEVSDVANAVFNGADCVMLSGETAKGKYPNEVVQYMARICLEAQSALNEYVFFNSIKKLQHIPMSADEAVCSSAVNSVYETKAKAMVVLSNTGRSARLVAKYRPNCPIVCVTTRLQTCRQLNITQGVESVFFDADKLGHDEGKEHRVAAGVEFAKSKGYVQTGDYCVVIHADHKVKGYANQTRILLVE
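qHTS format; LmPK 0.1 nM; substrates PEP 0.5 mM and ADP 0.1 mM. One-hour room-temperature incubation, then coupled luciferase luminescence; 0.5 nM enzyme wells mark activation.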
TbPYK inhibitor = qHTS of Trypanosoma Brucei Inhibitors; actives 0.12% (n = 410,000); TbPYK enzyme, Kinase-Glo Plus ATP luminescence, 45 min; AID 624173, 2012; Potency, µM (highest dose often 76.8 µM), actives largely listed as inhibitors; also: nearly all actives have a fitted effect of over 50% in size
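Readout: single end-point luminescence (Kinase-Glo Plus, 10 min). Reaction conditions were TbPYK/substrate plus 130 uM ADP, 45 min at RT, pH 7.2 TEA buffer. No-enzyme wells served as controls, and data were normalized before concentration-response fitting.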
LmPK inh confirm = Confirmation Assay for Inhibitors of Leishmania Mexicana Pyruvate Kinase (LmPK) | shares compounds with LmPK inhibitor | Potency, µM (series often up to 57.5 µM), actives largely listed as inhibitors | purified LmPK, Kinase-Glo ATP luminescence, 1 h | actives 40% (n = 150);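 active = compounds giving a full or partial concentration-response curve, as inhibitors or activators; inconclusive = weak, top-dose-only or unclear curve responses; inactive = no response at any tested dose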
Each line names hits and unclear results; the compound was inactive in the other large screens (follow-up assays come after a bar, where shown). Unless noted, calls follow the shape of the dose curve; as a rule, active = well fitted curve in the direction sought with a large enough effect; inconclusive = small, poorly fitted or top-dose-only effect, or another doubt; inactive = no such curve, though single readings can be large; an effect the other way counts as inactive or inconclusive.

COCCNC(=O)C1(C)CCCN(Cc2cccc(OC(=O)c3ccccc3)c2)C1 (stereo not given)	none (no result: Sm TGR block, LmPK inhibitor)
COc1ccc(/C(O)=C2/C(=O)C(=O)N(Cc3cccnc3)C2c2ccco2)cc1OC (stereo not given)	none | LmPK inh confirm inactive
O=CN/C=C/c1cc(O)ccc1O	Sm TGR block 6.31µM, LmPK inhibitor 4.47µM | LmPK inh confirm inconclusive
Oc1ccc(C23CC4CC(CC(C4)C2)C3)cc1O	Sm TGR block 1.8µM, RE007 growth inh inconclusive, LmPK inhibitor 0.28µM, TbPYK inhibitor inconclusive | LmPK inh confirm inactive
CO[C@]12C(COC(N)=O)C3=C(C(=O)C(C)=C(N)C3=O)N1CC1NC12 (stereo not given in full)	none (no result: Sm TGR block, RE007 growth inh, LmPK inhibitor)
O=C(NC(=O)c1ccccc1)Nc1ccccn1	LmPK inhibitor 4.47µM (no result: RE007 growth inh, TbPYK inhibitor) | LmPK inh confirm 13µM
COC(=O)c1ccc(Nc2nc(C)cc(C)n2)cc1	none | LmPK inh confirm inactive
O=C(/C=C/c1ccccc1)N1CCN(Cc2cc(=O)n3nc(-c4ccccc4Cl)sc3n2)CC1	none (no result: RE007 growth inh, LmPK inhibitor)
Cc1ccccc1CSc1nc2ccsc2c(=O)n1CCC(C)C	none (no result: RE007 growth inh, LmPK inhibitor)
O=C(Nc1ccc2c(c1)OCCO2)c1ccccn1	RE007 growth inh inconclusive, LmPK inhibitor 5µM, TbPYK inhibitor inconclusive | LmPK inh confirm 18µM
COC(=O)c1sc(NC(=O)c2ccoc2C)nc1C	LmPK inhibitor 7.08µM | LmPK inh confirm 16.3µM
CSc1nn(Cc2cccc(Cl)c2)c(N(C(C)=O)C(C)=O)c1S(=O)(=O)c1ccccc1	none (no result: RE007 growth inh, LmPK inhibitor)
CCOC(=O)c1ccc(NC(=O)Nc2ccc3c4c(cccc24)C(=O)N3CC)cc1	none | LmPK inh confirm inactive
O=C(NC1CCN(C(=O)Nc2cccc(Cl)c2)CC1)c1ccco1	none
COc1ccc(C(=O)Nc2cccc(OC)c2)cc1	RE007 growth inh inconclusive, LmPK inhibitor inconclusive, TbPYK inhibitor inconclusive | LmPK inh confirm inconclusive
Cc1occc1C(=O)N/N=C/c1ccc2c(c1)OCO2	RE007 growth inh inconclusive, LmPK inhibitor 4.5µM, TbPYK inhibitor inconclusive | LmPK inh confirm 16µM
CCCOc1cccc(C2c3c(oc4ccc(F)cc4c3=O)C(=O)N2Cc2ccc3c(c2)OCO3)c1 (stereo not given)	none (no result: RE007 growth inh, LmPK inhibitor)
O=C1CC(/C=C/c2ccccn2)=Nc2ccccc2N1	Sm TGR block inconclusive
CC[n+]1c(C)sc2sc3ccccc3c21	LmPK inhibitor 2.8µM (no result: RE007 growth inh, TbPYK inhibitor) | LmPK inh confirm 4.6µM
Cc1ccc(S(=O)(=O)/N=C2\C=C(Nc3ccc(O)cc3)C(=O)c3ccccc32)cc1	none (no result: Sm TGR block, LmPK inhibitor)
CC(OC(=O)/C=C/c1ccc2ccccc2n1)C(=O)N(C)c1ccccc1 (stereo not given)	none (no result: LmPK inhibitor)
Cc1ccc(CSCC(=O)N(C)CC(=O)Nc2ccc(Cl)c(Cl)c2)cc1	none (no result: LmPK inhibitor)
COc1ccc(C(=O)Nc2scc(-c3ccc(Cl)cc3Cl)c2C(N)=O)cc1	none | LmPK inh confirm inactive
Cc1ccnc(NC(=O)c2cc3ccccc3oc2=O)c1	LmPK inhibitor 7.9µM | LmPK inh confirm inconclusive
O=C1C(c2cc(=O)c3ccccc3[nH]2)=C(O)c2ccccc21	LmPK inhibitor 3.98µM, TbPYK inhibitor 8.91µM | LmPK inh confirm inconclusive
O=C(/C=C/c1ccc2c(c1)OCO2)c1ccccn1	RE007 growth inh inconclusive, LmPK inhibitor 5µM, TbPYK inhibitor inconclusive | LmPK inh confirm 21µM
O=C(c1ccc(N2CCCCC2)c([N+](=O)[O-])c1)N1CCN(c2ccccn2)CC1	none
Cc1cccc(C(=O)Nc2ccc3c(c2)CC2(C(=O)N(C)C(=O)N(C)C2=O)C2CCCN32)c1 (stereo not given)	Sm TGR block inconclusive
CCN1/C(=C/c2ccc3cccc(C)c3[n+]2CC)Sc2ccccc21	RE007 growth inh inconclusive | LmPK inh confirm inactive
CC(C)[C@H](N)c1nnc(SCc2ccc(Cl)cc2)o1	none | LmPK inh confirm inactive
COc1ccc(C(=O)/C=C/C(=O)N(Cc2ccc(F)cc2)C(C(=O)NC2CCCCC2)c2ccncc2)c(O)c1 (stereo not given)	none
O=C1C(Cl)=C(NC(=O)c2ccccc2)C(=O)C(Cl)=C1NC(=O)c1ccccc1	Sm TGR block inconclusive, LmPK inhibitor 1.1µM, TbPYK inhibitor inconclusive | LmPK inh confirm inconclusive
Cc1nc(N/N=C/c2ccccn2)sc1C	RE007 growth inh 16µM, LmPK inhibitor 10µM, TbPYK inhibitor inconclusive | LmPK inh confirm 18µM
O=C1CCCCCN1C(=O)c1ccccc1	none (no result: Sm TGR block, LmPK inhibitor)
COc1ccc(NC(=O)CCc2nc3ccccc3c(=O)[nH]2)cc1S(=O)(=O)N1CCCCC1	none (no result: Sm TGR block, LmPK inhibitor)
O=S(=O)(Nc1ccc(S(=O)(=O)N2CCCCCC2)cc1)c1cccs1	none
Cc1ccc(S(=O)(=O)N2CCN(Cc3ccccc3C(F)(F)F)CC2)cc1	none | LmPK inh confirm inactive
CCOc1ccc(NC(=O)Nc2ccccc2C(N)=O)cc1	RE007 growth inh inconclusive, LmPK inhibitor 3.2µM (no result: Sm TGR block) | LmPK inh confirm 10µM
Cc1ccc(C)c(OC2=NS(=O)(=O)c3ccccc32)c1	LmPK inhibitor 10µM | LmPK inh confirm inconclusive
CCOc1ccc(N2C(=O)CN=C2Nc2ccccc2Cl)cc1	none | LmPK inh confirm inactive
CCOc1ccccc1C1C(C(=O)N2CCCCC2)=C(C)Nc2nc3ccccc3n21 (stereo not given)	none (no result: RE007 growth inh, LmPK inhibitor)
CC(C)(C)NC(=O)C(c1ccncc1)N(C(=O)Cn1nnc(-c2ccc(F)cc2)n1)c1ccccc1 (stereo not given)	Sm TGR block inconclusive, LmPK inhibitor 8.91µM | LmPK inh confirm inactive
COc1ccc2[nH]c(C)c(C(=O)CN3CCc4cc(OC)c(OC)cc4C3)c2c1	none
Cc1ccc(Cn2nnc3c(=O)[nH]c(C4CCCN(C(=O)Nc5ccc(F)cc5F)C4)nc32)cc1 (stereo not given)	none | LmPK inh confirm inactive
COC(=O)C1=C(O)/C(=C\c2sccc2C)N=C1C	none
O=C1c2ccccc2-c2nnc(-c3ccccc3)cc21	RE007 growth inh inconclusive, LmPK inhibitor 2.8µM, TbPYK inhibitor inconclusive | LmPK inh confirm 7.3µM
c1ccc(-c2nc(-c3ccccn3)no2)cc1	RE007 growth inh inconclusive, LmPK inhibitor 3.5µM, TbPYK inhibitor inconclusive | LmPK inh confirm 15µM
CCOc1ccc(/C=N/NC(=O)COc2ccccc2-c2ccccc2)cc1	none | LmPK inh confirm inactive
COc1cccc(NC(=O)CSc2nc3ccccc3cc2Cc2ccccc2)c1	none | LmPK inh confirm inactive
Cc1cnccc1CN(C)Cc1cn(C)nc1-c1cccc(Cl)c1	Sm TGR block inconclusive | LmPK inh confirm inactive
